hgDAF-12 ag: activates the H. glycines DAF-12 receptor ligand-binding domain; HEK293 GAL4-hgDAF12 UAS-luciferase reporter, agonist luminescence; normalized to butyrate control; actives 1.8% (n = 370,000); activation, % at 6.8 µM;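 active = activation above a cutoff set at the mean of all screened compounds plus 3 SD, cut at about 10% in these data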;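 note: 0% = DMSO wells and 100% = sodium butyrate wells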
ssDAF12 agonist: activators of S. stercoralis DAF-12 nuclear receptor; HEK293 ssDAF-12/GRIP1 lit1-tk-luc reporter, luminescence; % of 3 µM dafachronic acid response; activation, % at 6.8 µM; actives 1% (n = 370,000); AID 652126;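 active = activation above the mean over all tested compounds plus 3 SD, cut at about 0.9% in these data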;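 note: 0% = DMSO-only wells and 100% = 3 µM delta7-dafachronic acid wells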
hcDAF-12 act: activates DAF-12 receptor from parasite H. contortus; HEK293 hcDAF-12 lit1-tk-luc reporter, luminescence; 0% DMSO, 100% Δ7-dafachronic acid; activation, % at 6.8 µM; actives 1.4% (n = 370,000); AID 652067;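 active = activation above the mean of all tested compounds plus 3 SD, cut at about 5.5% in these data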;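 note: 100% = response to 3 µM Δ7-dafachronic acid high control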
DAX1 inh-1: DAX1 (NR0B1) inhibition, primary screen; AID 652010; actives 1.1% (n = 370,000); inhibition, % at 6.8 µM; HEK293T StAR-luciferase reporter, SF-1/DAX-1 repression relief;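 active = inhibition above the mean over all tested compounds plus 3 SD, cut at about 3.6% in these data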;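 note: 0% = DAX-1 cells with DMSO and 100% = cells lacking DAX-1 with DMSO; higher inhibition means more luminescence from relief of DAX-1 repression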
DAX1 inh-2: NR0B1 (DAX1) inhibition; HEK293 Gal4-DAX1 luciferase reporter, luminescence; inhibition, % at 6.75 µM; actives 0.99% (n = 340,000);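 active = inhibition above the mean over all tested compounds plus 3 SD, cut at about 4.2% in these data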;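 note: 0% = DAX1-transfected cells with DMSO and 100% = empty-vector control cells with DMSO; inhibition shows as a rise in luminescence from relieved DAX1 repression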
Target sequence (P51843 207-470 limits assumed): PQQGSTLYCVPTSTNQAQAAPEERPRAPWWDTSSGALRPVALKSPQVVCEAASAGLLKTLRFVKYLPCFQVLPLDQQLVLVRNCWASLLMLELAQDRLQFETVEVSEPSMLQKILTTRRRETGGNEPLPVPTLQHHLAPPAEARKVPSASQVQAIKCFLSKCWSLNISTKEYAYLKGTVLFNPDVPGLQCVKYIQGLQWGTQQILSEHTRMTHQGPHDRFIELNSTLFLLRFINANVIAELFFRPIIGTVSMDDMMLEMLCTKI
* = called active by the depositor; . = not tested or not shown. The list is not random: actives were taken first. Their share in the collection is about 4.1%.

SMILES	hgDAF-12 ag	ssDAF12 agonist	hcDAF-12 act	DAX1 inh-1	DAX1 inh-2
COc1ccc(Cn2cc(CN3CCc4onc(-c5ccccc5OC)c4C3=O)nn2)cc1	-2	-2	-1	0	.
COc1cc(CC(=O)O)c([N+](=O)[O-])cc1OC	2	-1	-1	0	2
CCN1C(=O)Nc2cccc3cccc1c23	-2	0	1	-1	4.8*
CCc1ccc(/C(C)=N/NC(=O)c2ccccn2)cc1	1	-1	0	0	2
CN1C(=O)C(CC(=O)Nc2ccc(F)cc2)N(Cc2cccs2)C1=S (centres undefined)	3	9.6*	3	1	1
NC(=O)c1ccsc1NC(=O)COC(=O)c1cccnc1Cl	11*	0	1	1	0
CC(=O)c1cc(-c2cccc(CO)c2)c(=O)n2c1CCC2	-1	-1	-2	0	.
C#CCSc1nnc(-c2ccc(O)cc2)o1	11*	-1	2	1	1
C#CCn1cc(CNC[C@H]2O[C@@H](n3cnc4c(=O)[nH]c(N)nc43)[C@H](O)[C@@H]2O)c2ccccc21	3	-1	0	0	.
Cc1ccc(S(=O)(=O)N2CCCc3nc(C)c(C)cc32)cc1	-2	0	-2	-2	.
Cc1cccc(C)c1OCc1cc(C(=O)N2CCCC2c2nonc2C)no1 (centres undefined)	-1	-1	0	-1	-1
O=C(O)c1ccc(-c2ccccc2)[nH]c1=O	-2	-1	-1	0	5.4*
COc1cc2c(cc1OC)C1CCc3cc4c(cc3C1N=C2)OCO4 (centres undefined)	11*	0	2	2	1
CCc1ccccc1CC1CN(Cc2ccccc2)Cc2ccccc2N1c1ccc(OC)cc1 (centres undefined)	-1	0	1	1	.
O=C(NCCCc1ccccc1)[C@H](CO)NC1(C(=O)NCCc2c[nH]c3ccccc23)CCCCC1	-1	0	-2	.	.
O=C(N/N=C/c1ccoc1)c1ccccc1	11*	1.1*	4	6.4*	1
Cc1cc(C)nc(SC2CCCCC2O)n1 (centres undefined)	4	-1	5.8*	1	1
O=C(CNC(=O)c1ccco1)Nc1ccc(N2CCCCCC2)cc1	10	-1	0	1	4.7*
COc1cccc(NC(=O)c2cnc[nH]2)c1	4	0	0	1	1
Cc1cccc(C2Nc3ccccc3C(=O)N2NC(=O)c2ccc([N+](=O)[O-])cc2)n1 (centres undefined)	-2	-1	-2	0	1
C=CCNc1nc(Cl)nc(Nc2ccc(OC)cc2)n1	4	1.3*	2	2	1
O=C(Nc1ccc(OC(F)F)c(Cl)c1)c1cccc(OC(F)F)c1	.	.	.	.	-1
Cc1ccc(-c2cnn(-c3cccc([N+](=O)[O-])c3)c2N)cc1	11*	-1	-1	0	2
COc1ccc(Cl)cc1C(=O)O/N=C(\N)c1ccncc1	0	-1	-1	0	0
O=C(NC(=S)NCC1CCCO1)c1ccccc1Br (centres undefined)	1	-1	-1	0	0
SMILES	hgDAF-12 ag	ssDAF12 agonist	hcDAF-12 act	DAX1 inh-1	DAX1 inh-2
CCN(C(=O)Cc1c(C(=O)O)[nH]c2ccccc12)c1cc(OC)ccc1OC	1	-1	3	0	4.8*
O=C(O)c1ccc(OCCCCCCOC2CCCCO2)cc1 (centres undefined)	1	-1	-1	0	4.5*
COC(=O)[C@H](Cc1ccccc1)NC(=O)Nc1ccc(C)cc1	-1	-2	-1	0	0
CCc1ccc(C(=O)NNC(=O)CCc2nc3ccccc3c(=O)[nH]2)cc1	1	0	-1	3.6*	1
Cc1cccc(/C(N)=N/OC(=O)c2ccncc2)c1	16*	0	3	9.4*	1
Nc1c(-c2ccc(Cl)cc2)nnn1-c1ccccc1	11*	-1	2	2	3
COC(=O)C1=C(C)N(Cc2ccc(C(F)(F)F)cc2)C(=NCc2ccccc2C(F)(F)F)NC1c1ccc(F)cc1 (centres undefined)	1	-1	1	0	.
COc1cccc(-c2cc(C(=O)Nn3cnnc3)c3ccccc3n2)c1	0	0	6.0*	1	-1
CC(C)(C)c1ccc(NC(=S)NCc2cccnc2)cc1	0	-1	-1	0	5.2*
CCOC(=O)CSc1nc(CC)nc2ccccc12	1	-2	0	0	0
CC(=O)NC(CC(=O)OCC(=O)c1cc(C)ccc1C)c1ccccc1 (centres undefined)	-1	-1	0	4.3*	0
Cc1cc(C(=O)Nc2cc(C(C)(C)C)on2)c(C)o1	4	-1	2	1	6.3*
O=C(NCCN1C(=O)S/C(=C\c2cccnc2)C1=O)C1CC(=O)N(Cc2ccco2)C1 (centres undefined)	2	1.2*	4	0	0
Fc1c(F)c(F)c(CSc2nc3ccccc3[nH]2)c(F)c1F	2	-1	-2	0	-1
Cc1c(CBr)[n+](=O)c2c(n1[O-])C(Br)CCC2Br (centres undefined)	-1	1.4*	2	-1	1
COc1ccc(C(=O)NCCC2=CCCCC2)cc1OC	4	0	2	2	1
Cc1ccc2c(c1)c1nc3ccccc3nc1n2C	5	1.9*	5.9*	0	4.5*
COc1cc(NC(=O)CN2CCN(C(=O)c3ccco3)CC2)c(C)cc1[N+](=O)[O-]	-4	-1	-1	0	-1
O=C(NCc1csc2ccc(Cl)cc12)Nc1ccccc1	0	-2	-1	0	2
COc1ccc(C(=O)/C(=C/N(C)C)S(=O)(=O)c2ccccc2)cc1	12*	-1	3	2	1
COc1ccc(CNC(=O)OC2CC3CC2[C@H]2CCCCN2C3)cc1 (some centres undefined)	1	0	-4	-1	.
CN(CC#Cc1ccccc1)C(N)=NC(=O)/C=C/c1ccccc1	-3	-2	-2	0	.
O=C(COC(=O)c1cccc(-n2cnnn2)c1)c1ccc(F)c(F)c1	6	-1	1	0	1
CC(C)CC(C)NC(=O)c1ccc(C(F)(F)F)cc1 (centres undefined)	0	-1	-3	0	4.7*
Cc1ccc(C(=O)N/N=C2\CC3CC=CC23)c(C)c1 (centres undefined)	7	-1	1	0	5.7*
Cc1ccc(NCCCn2ccc(NC(=O)OCc3ccccc3)nc2=O)cc1C	-2	-1	-2	-3	-2
CN1C(=O)c2cc(NS(C)(=O)=O)ccc2OC[C@H]2O[C@@H](CC(=O)NCc3ccc(-c4ccccc4)cc3)CC[C@@H]21	0	0	1	0	.
CCOc1ccccc1C(O)C1=CC(=O)c2ccccc2C1=O (centres undefined)	-2	-1	6.2*	1	-1
Nc1ncnc2c1ncn2[C@@H]1O[C@H](CNC(=O)[C@@H]2CCCN2S(=O)(=O)c2ccc(F)cc2)[C@@H](O)[C@H]1O	-1	-2	0	-2	0
